Values joined by “and” are separate entries in the source; they are usually repeats but may differ in a detail not shown here. Equal values may be shown once. Active and inactive are the calls of the source.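 Rule for the calls, unless noted: active = thallium flux through the channel raised or lowered by more than 3 SD from vehicle-only wells, actives on both sides; inactive = the rest.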 Numbered stars: 1 amine (or outer) side, 2 acyl side, 3 side chain; on linkers, the order of the positions; unused ones are H or OH. Bridge positions count the residues as written; N and C are the ends. Square brackets hold non-standard residues; d marks the D form. Peptide text beside a SMILES is read from it. I, II: the chains in the order shown. Actinocin(9to1) = Cc1c2oc3c(C)ccc(C(=O)[*:1])c3nc-2c(C(=O)[*:2])c(N)c1=O; NMeV = CN[CH](C(=O)O)C(C)C; Sar = CNCC(=O)O
Experiments:
[1] = viability loss with induced miR-34 in A549 – imaging, A549 dox-inducible miR-34, nuclei and caspase counts, primary screen (AID 1347080;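 active = compounds whose cell count with miR-34 switched on is under 0.7 times the count with it off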); conditions: A549 miR-34 inducible, Hoechst nuclei count, 48 h
[2] = galactose survival enhancers in mitochondrial complex I cybrids – cell-based, galactose medium, ATP luminescence, primary screen (AID 1645843;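 active = z-score of at least 1.8 in each of two replicates, scored against plate mean and spread of sample wells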;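 note: positive z means more ATP and so rescue of galactose-driven cybrid death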); conditions: complex I mutant cybrid cells, 72 h, stronger effect = higher value
[3] = test system: F380Y; assay: BK channel mutant inhibitors and activators – cell-based, U2OS BacMam, thallium flux, beta subunits, selectivity assay, profiling panel (AID 1259406); conditions: U2OS BacMam BK variants, at 30 µM;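 note: initial slope of Thallos dye fluorescence rise after thallium is added; log ratio against the mean of 0.3% DMSO vehicle wells on the same plate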
[4] = test system: F380Y/beta1; assay: as above; conditions: U2OS BacMam BK variants, at 30 µM
[5] = test system: F380Y/beta2Delta; assay: as above; conditions: U2OS BacMam BK variants, at 30 µM
[6] = test system: F380Y/beta4; assay: as above; conditions: U2OS BacMam BK variants, at 30 µM
[7] = biological target: Calcium-activated potassium channel subunit alpha-1 (Homo sapiens) + Leucine-rich repeat-containing protein 26 (Homo sapiens) (UniProt Q12791+Q2I0M4); assay: as above; conditions: U2OS BacMam BK variants, F380Y/Slo1WT/gamma1, at 30 µM
Calcium-activated potassium channel subunit alpha-1 (Homo sapiens) + Leucine-rich repeat-containing protein 26 (Homo sapiens), sequence (Q2I0M4 whole entry, looked up, one chain of several): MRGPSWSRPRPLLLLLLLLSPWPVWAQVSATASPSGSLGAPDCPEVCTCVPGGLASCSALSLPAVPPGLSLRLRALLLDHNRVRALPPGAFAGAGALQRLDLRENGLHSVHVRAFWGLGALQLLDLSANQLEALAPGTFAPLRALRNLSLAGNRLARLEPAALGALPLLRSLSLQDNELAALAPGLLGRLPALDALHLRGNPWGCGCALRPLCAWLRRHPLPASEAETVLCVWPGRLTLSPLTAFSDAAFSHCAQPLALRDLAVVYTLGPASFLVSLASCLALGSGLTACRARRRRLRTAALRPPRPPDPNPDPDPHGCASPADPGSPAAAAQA

[8] = test system: R275C; assay: as above; conditions: U2OS BacMam BK variants, at 30 µM
[9] = test system: R275C/beta1; assay: as above; conditions: U2OS BacMam BK variants, at 30 µM
[10] = test system: R275C/beta2Delta; assay: as above; conditions: U2OS BacMam BK variants, at 30 µM
[11] = test system: R275C/beta4; assay: as above; conditions: U2OS BacMam BK variants, at 30 µM
[12] = test system: R275C/Slo1WT/beta2; assay: as above; conditions: U2OS BacMam BK variants, at 30 µM
[13] = P. berghei load reduction in hepatocytes – cell-based, HepG2, luciferase luminescence, HepG2 viability, primary screen (AID 624349; in the data active = parasite load remaining mostly below about 12%, no sharp cut-off; inactive = mostly above about 10%;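 note: 100% = mean of DMSO negative control wells on the same plate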); conditions: P. berghei liver stage in HepG2, luciferase luminescence, concentration not given here; parasite load remaining: stronger effect = lower value; viability: measured here: HepG2 viability without parasites
[14] = signal quenchers or enhancers, Cy5 substrate/SSB – biochemical, NIH Clinical Collection, E. coli SSB, artefact control for HCV NS3 helicase inhibitor project (AID 743268; call rule not given here); conditions: Cy5-oligo bound E. coli SSB, fluorescence interference
[15] = test system: Hepatitis C virus NS3 helicase; assay: blockers of NS3h binding to DNA – biochemical, fluorescence polarization, NIH Clinical Collection, primary screen (AID 743270; call rule not given here); conditions: NS3 helicase binding to Cy5-dT15 DNA, stronger effect = higher value, concentration not given here
[16] = biological target: Single-stranded DNA-binding protein (Escherichia coli (strain K12)) (UniProt P0AGE0); assay: SSB-ssDNA binding inhibitors – biochemical, fluorescence polarization, NIH Clinical Collection, counter-screen for HCV NS3 helicase inhibitor project (AID 743271; in the data active = inhibition above about 28%); conditions: E. coli SSB-DNA binding, stronger effect = higher value, concentration not given here
[17] = compounds distorting NS3 helicase fluorescence signal – biochemical, NIH Clinical Collection, artefact control for HCV NS3 helicase inhibitor project (AID 743272; call rule not given here;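 note: HCV NS3 helicase with a Cy5 labelled single stranded DNA probe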); conditions: fluorescence interference counterscreen, HCV NS3 helicase assay; stronger effect = lower value
[18] = test system: Neuropilin-2 / VEGF-C interaction (human); assay: small molecules blocking Neuropilin-2/VEGF-C interaction – biochemical, microplate binding format, z-score (AID 743281; call rule not given here); conditions: microplate NRP2/VEGF-C binding assay; stronger effect = lower value
[19] = modulation of C. elegans fzo-1 (AID 1259413; call rule not given here;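 note: fzo-1 mutant C. elegans worms in liquid wells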); conditions: C. elegans fzo-1 modulator screen, mean read-out; stronger effect = higher value
[20] = MELAS cybrid and Rieske KO viability enhancers – cell-based, MELAS cybrids, Rieske KO mouse fibroblasts, CellTiter-Glo, primary screen (AID 1508586;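 active = mean z-score across replicates of 1.96 or higher in either the MELAS or the Rieske mutant cell line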;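 note: z relative to plate mean and SD of compound and empty wells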); conditions: low glucose
[21] = stronger effect = lower value, cell number ratio, induced over uninduced
[22] = measured here: relative caspase fold change +Dox/-Dox
[23] = measured here: total cells with miR-34 induction, stronger effect = lower value
[24] = measured here: total cells without miR-34 induction

## Cc1c2oc3c(C)ccc(C(=O)NC4C(=O)NC(C(C)C)C(=O)N5CCCC5C(=O)N(C)CC(=O)N(C)C(C(C)C)C(=O)OC4C)c3nc-2c(C(=O)NC2C(=O)NC(C(C)C)C(=O)N3CCCC3C(=O)N(C)CC(=O)N(C)C(C(C)C)C(=O)OC2C)c(N)c1=O (centres undefined) (I: TVP[Sar][NMeV] / II: TVP[Sar][NMeV]; ester I:1-I:C, II:1-II:C; linker I:N-II:N via Actinocin(9to1); configuration not given here)
[1]; [21]
  fold change: 1.02 (inactive)
[1]; [22]
  fold change: 1.2
[1]; [23]
  cell count: 2640
[1]; [24]
  cell count: 2570
[2]
  z-score: -1.86 (inactive)
[3]
  log fold change Tl+ flux: -0.0282 (inactive)
[4]
  log fold change Tl+ flux: 0.0244 (inactive)
[5]
  log fold change Tl+ flux: -0.0313 (inactive)
[6]
  log fold change Tl+ flux: -0.0252 (inactive)
[7]
  log fold change Tl+ flux: -0.013 (inactive)
[8]
  log fold change Tl+ flux: -0.0516 (inactive)
[9]
  log fold change Tl+ flux: 0.0499 (inactive)
[10]
  log fold change Tl+ flux: -0.00324 (inactive)
[11]
  log fold change Tl+ flux: 0.0337 (inactive)
[12]
  log fold change Tl+ flux: 0.0757 (inactive)

## CCC1=C[C@H]2CN(C1)Cc1c([nH]c3ccccc13)[C@@](C(=O)OC)(c1cc3c(cc1OC)N(C)[C@H]1[C@@](O)(C(=O)OC)[C@H](OC(C)=O)[C@]4(CC)C=CCN5CC[C@]31[C@@H]54)C2
[13]
  parasite load remaining: 32.2% (inactive)
  viability: 76.8%
[14]
  fluorescence ratio: 0.8 (active)
[15]
  inhibition: -1.98% (inactive)
[16]
  inhibition: 9.91% (inactive)
[17]
  fluorescence ratio: 0.78 (active)
[18]
  z-score: 1.48 (inactive)
[19]
  mean signal: 244 (inactive)
[3]
  log fold change Tl+ flux: 0.0913 (inactive)
[4]
  log fold change Tl+ flux: 0.0236 (inactive)
[5]
  log fold change Tl+ flux: 0.0207 (inactive)
[6]
  log fold change Tl+ flux: 0.0427 (inactive)
[7]
  log fold change Tl+ flux: -0.0112 (inactive)
[8]
  log fold change Tl+ flux: -0.149 (active)
[9]
  log fold change Tl+ flux: 0.0456 (inactive)
[10]
  log fold change Tl+ flux: 0.0329 (inactive)
[11]
  log fold change Tl+ flux: 0.0723 (inactive)
[12]
  log fold change Tl+ flux: 0.104 (active)

## O=C(O)COCCN1CCN([C@H](c2ccccc2)c2ccc(Cl)cc2)CC1
[13]
  parasite load remaining: 91.6% (inactive)
  viability: 73.9%
[18]
  z-score: -0.677 (inactive)
[19]
  mean signal: 261 (inactive)
[3]
  log fold change Tl+ flux: 0.0476 (inactive)
[4]
  log fold change Tl+ flux: 0.0381 (inactive)
[5]
  log fold change Tl+ flux: 0.0598 (inactive)
[6]
  log fold change Tl+ flux: -0.027 (inactive)
[7]
  log fold change Tl+ flux: 0.0629 (inactive)
[8]
  log fold change Tl+ flux: -0.011 (inactive)
[9]
  log fold change Tl+ flux: 0.122 (active)
[10]
  log fold change Tl+ flux: 0.083 (inactive)
[11]
  log fold change Tl+ flux: 0.0472 (inactive)
[12]
  log fold change Tl+ flux: 0.0404 (inactive)

## C[C@]12CC3CC(N)(C1)C[C@@](C)(C3)C2
[13]
  parasite load remaining: 113% (inactive) and 58.5% (inactive)
  viability: 85.8% and 102%
[14]
  fluorescence ratio: 1.06 (inactive)
[15]
  inhibition: 0.4% (inactive)
[16]
  inhibition: -0.87% (inactive)
[17]
  fluorescence ratio: 0.95 (inactive)
[1]; [21]
  fold change: 0.918 (inactive) and 0.871 (inactive)
[1]; [22]
  fold change: 1.34 and 1.17
[1]; [23]
  cell count: 9680 and 10100
[1]; [24]
  cell count: 10500 and 11600
[20]; MELAS cybrid survival, CellTiter-Glo 48 h, stronger effect = higher value
  z-score: -0.593 (inactive)
[20]; Rieske KO mouse fibroblast survival, CellTiter-Glo 72 h
  z-score: -0.282
[2]
  z-score: -0.375 (inactive) and -0.275 (inactive)
[3]
  log fold change Tl+ flux: -0.00548 (inactive)
[4]
  log fold change Tl+ flux: -0.0368 (inactive)
[5]
  log fold change Tl+ flux: 0.033 (inactive)
[6]
  log fold change Tl+ flux: 0.0342 (inactive)
[7]
  log fold change Tl+ flux: -0.0162 (inactive)
[8]
  log fold change Tl+ flux: 0.0086 (inactive)
[9]
  log fold change Tl+ flux: -0.0112 (inactive)
[10]
  log fold change Tl+ flux: -0.0288 (inactive)
[11]
  log fold change Tl+ flux: -0.00234 (inactive)
[12]
  log fold change Tl+ flux: -0.0124 (inactive)

## CC1CC2C3CCC4=CC(=O)C=CC4(C)[C@@]3(Cl)C(O)CC2(C)C1(O)C(=O)CO (some centres undefined)
[13]
  parasite load remaining: 68.1% (inactive)
  viability: 67.8%
[14]
  fluorescence ratio: 0.98 (inactive)
[15]
  inhibition: -0.22% (inactive)
[16]
  inhibition: -1.97% (inactive)
[17]
  fluorescence ratio: 0.95 (inactive)
[18]
  z-score: 0.0119 (inactive)
[19]
  mean signal: 282 (inactive)
[1]; [21]
  fold change: 0.839 (inactive)
[1]; [22]
  fold change: 1.07
[1]; [23]
  cell count: 7120
[1]; [24]
  cell count: 8490
[2]
  z-score: 1.36 (inactive)
[3]
  log fold change Tl+ flux: 0.104 (inactive)
[4]
  log fold change Tl+ flux: 0.0975 (active)
[5]
  log fold change Tl+ flux: -0.00287 (inactive)
[6]
  log fold change Tl+ flux: 0.0497 (inactive)
[7]
  log fold change Tl+ flux: 0.0373 (inactive)
[8]
  log fold change Tl+ flux: -0.0315 (inactive)
[9]
  log fold change Tl+ flux: 0.106 (active)
[10]
  log fold change Tl+ flux: 0.0411 (inactive)
[11]
  log fold change Tl+ flux: 0.0585 (inactive)
[12]
  log fold change Tl+ flux: 0.0245 (inactive)

## O=c1c(O[C@@H]2O[C@H](CO)[C@H](O)[C@H](O)[C@H]2O)c(-c2ccc(O)c(O)c2)oc2cc(O)cc(O)c12
[13]
  parasite load remaining: 108% (inactive)
  viability: 61.9%
[14]
  fluorescence ratio: 0.94 (inactive)
[15]
  inhibition: 1.98% (inactive)
[16]
  inhibition: 15.3% (inactive)
[17]
  fluorescence ratio: 1 (inactive)
[18]
  z-score: -0.00792 (inactive)
[19]
  mean signal: 249 (inactive)
[3]
  log fold change Tl+ flux: -0.00852 (inactive)
[4]
  log fold change Tl+ flux: -0.00723 (inactive)
[5]
  log fold change Tl+ flux: -0.0335 (inactive)
[6]
  log fold change Tl+ flux: -0.027 (inactive)
[7]
  log fold change Tl+ flux: -0.0251 (inactive)
[8]
  log fold change Tl+ flux: -0.00833 (inactive)
[9]
  log fold change Tl+ flux: -0.0329 (inactive)
[10]
  log fold change Tl+ flux: 0.0189 (inactive)
[11]
  log fold change Tl+ flux: 0.0212 (inactive)
[12]
  log fold change Tl+ flux: -0.0201 (inactive)

## CCC[C@@H]1C[C@@H](C(=O)N[C@H]([C@@H](C)O)[C@H]2O[C@H](SC)[C@H](O)[C@@H](O)C2O)N(C)C1 (some centres undefined)
[13]
  parasite load remaining: 97.8% (inactive)
  viability: 91%
[14]
  fluorescence ratio: 0.98 (inactive)
[15]
  inhibition: -5% (inactive)
[16]
  inhibition: -3.53% (inactive)
[17]
  fluorescence ratio: 1.03 (inactive)
[19]
  mean signal: 237 (inactive)
[3]
  log fold change Tl+ flux: 0.0293 (inactive)
[4]
  log fold change Tl+ flux: -0.0324 (inactive)
[5]
  log fold change Tl+ flux: 0.0245 (inactive)
[6]
  log fold change Tl+ flux: 0.0251 (inactive)
[7]
  log fold change Tl+ flux: 0.0541 (inactive)
[8]
  log fold change Tl+ flux: -0.0022 (inactive)
[9]
  log fold change Tl+ flux: -0.0579 (inactive)
[10]
  log fold change Tl+ flux: -0.0468 (inactive)
[11]
  log fold change Tl+ flux: -0.0617 (inactive)
[12]
  log fold change Tl+ flux: -0.0428 (inactive)

## C[n+]1ccccc1C=NO
[13]
  parasite load remaining: 51.7% (inactive)
  viability: 127%
[1]; [21]
  fold change: 0.861 (inactive)
[1]; [22]
  fold change: 4.73
[1]; [23]
  cell count: 11500
[1]; [24]
  cell count: 13300
[3]
  log fold change Tl+ flux: -0.0173 (inactive)
[4]
  log fold change Tl+ flux: 0.0118 (inactive)
[5]
  log fold change Tl+ flux: -0.00109 (inactive)
[6]
  log fold change Tl+ flux: -0.0377 (inactive)
[7]
  log fold change Tl+ flux: -0.000474 (inactive)
[8]
  log fold change Tl+ flux: -0.00984 (inactive)
[9]
  log fold change Tl+ flux: 0.0135 (inactive)
[10]
  log fold change Tl+ flux: 0.00623 (inactive)
[11]
  log fold change Tl+ flux: -0.0487 (inactive)
[12]
  log fold change Tl+ flux: -0.0159 (inactive)
